BRCA1 expr up: qHTS Assay to Identify Small Molecule Activators of BRCA1 Expression. MCF7-BRCA1-FFLuc reporter, luminescence, 48 h; response scale: scaled: vehicle 0%, 10 µM genistein 100%. Potency, µM (doses to about 46.1 µM), actives largely listed as activators. 380,000 compounds, 1.1% hits; further: nearly all actives have a fitted effect of over 80% in size
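Cells: MCF7-BRCA1-FFLuc, 2000/well. Exposure: 48 h, 37 °C, 5% CO2. Read: luminescence, 15 min post-substrate. Controls: genistein 10 microM (maximal activation), DMSO (neutral).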
IL-2 act: qHTS of IL-2 Activators; IL-2 activation reporter assay, cell-based qHTS; stimulated with anti-CD3/CD4/CD28 beads; in transgenic mouse T cells; activation, % (series mostly up to about 46 µM); 360,000 compounds, 0.065% hits; AID 652025, 2013; in the data active means activation above about 50%; inconclusive means mostly about 30% to 49%
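Readout is EGFP and DsRed signal by fluorescent plate cytometry after 18 h at 37 degrees C. Transgenic mouse T cells (750/well) received compound for 60 min before bead stimulation (anti-CD3, anti-CD4, anti-CD28); memory T cells served as non-tolerant control.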
Nrf2 ARE act: qHTS of Nrf2 Activators; AREc32 ARE-luciferase reporter (MCF7-derived line), luminescence, 24 h; Potency, µM (top dose mostly 46.1 µM), actives largely listed as activators; 410,000 compounds, 0.31% hits; AID 624171, 2012; further: nearly all actives have a fitted effect of over 65% in size
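AREc32_Fluc, 1000 cells/well, OPTI-MEM + 5% FBS, o/n 37 deg C 5% CO2; 23 nL cpd by pin tool, 24 hr; Steady-Glo 30 min RT, luminescence.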
Chronic BCR inh: qHTS Assay to Find Inhibitors of Chronic Active B-Cell Receptor Signaling; ABC-DLBCL IkBa-CBG/CBR reporter, luminescence ratio, 4 h; Potency, µM (doses to about 46.1 µM), actives largely listed as inhibitors; 340,000 compounds, 0.05% hits; active means well fitted inhibition curve with a large enough effect in the signal ratio, with a control signal flat, not every such curve was filed as active; inconclusive means small, poorly fitted or top-dose-only effect, or effect the other way, or a change in a side signal; the % refers to the signal ratio
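Doxycycline induced both beetle luciferases in TMD8 lymphoma cells; IKK-driven degradation limits the IkappaBalpha-fused green signal, while red luminescence normalises for cell number and nonspecific effects. Compounds tested up to 46 uM, 4 hrs.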
a7 integrin act: qHTS for Activators of Integrin-Mediated Alleviation for Muscular Dystrophy. AID 624291, 2012. Potency, µM (doses to about 38.3 µM), most hits filed as activators. 350,000 compounds, 0.064% hits. alpha7betagal myoblasts, beta-gal FDG fluorescence, 48 h; further: nearly all actives have a fitted effect of over 60% in size
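Alpha7betagal+/- myoblasts (passage 13) were plated 16-24 hr, then exposed to compounds (1:260 dilution of DMSO stock) for 48 hours at 37C. After MPER lysis, β-galactosidase reporter activity was read as FDG fluorescence (ex 480/em 540) after 30 minutes.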
N370S GC mod: qHTS Assay for Inhibitors and Activators of N370S glucocerebrosidase as a Potential Chaperone Treatment of Gaucher Disease | Potency, µM (top dose mostly 59.4 µM), hits mostly inhibitors | Lysosomal acid glucosylceramidase (Homo sapiens), P04062 | 330,000 compounds, 0.092% hits | N370S GC spleen homogenate, 4MU-glucoside fluorescence
Numbers stand for hits; – = inactive; ? = inconclusive; · = not tested or not shown; ! = a repeat was not active. This is a sample that favours compounds with a hit; in the whole collection about 1.4% have one here. Unless noted, the call rests on the fitted dose curve; in most records, active means well fitted curve in the direction sought with a large enough effect; inconclusive means small, poorly fitted or top-dose-only effect, or another doubt; inactive means no such curve, though single readings can be large; an effect the other way counts as inactive or inconclusive.

SMILES	BRCA1 expr up	IL-2 act	Nrf2 ARE act	Chronic BCR inh	a7 integrin act	N370S GC mod
S=C(Nc1ccccc1)c1ccccn1	10µM	–	–	?	–	–
C=CCN1CCN(C(=O)CSc2ccccc2)CC1	11µM	–	–	–	–	–
NC(=O)c1ccccc1NC(=O)c1ccc2ccccc2c1	–	–	?	?	–	–
CC(C)C(C)(C#N)NC(=O)CSc1nc2scc(-c3ccco3)c2c(=O)n1-c1ccccc1 (centres undefined)	–	–	–	?	–	?
CSc1ccc(/C=N/n2c(C)cc(C)cc2=O)cc1	10µM	–	–	–	–	–
O=C(CCc1nc2cccnc2n1Cc1ccccc1)NCc1cccc(Cl)c1	·	·	–	·	·	·
Cc1ccc(-c2csc(NC(=O)CSc3nc(C)cs3)n2)cc1	11.2µM	–	–	?	–	–
COc1c(C)cccc1C(=O)Nc1ccc(N2CCOCC2)c(Cl)c1	2.5µM	–	–	–	–	–
CNc1ccc(/C=C(\C#N)C(=O)Nc2ccccn2)cc1[N+](=O)[O-]	–	86.6	–	?	–	–
COc1cc(C(=O)O[C@@H]2CC3CC[C@]2(C)C3(C)C)ccc1O	·	·	·	·	·	–
Cn1cnc(S(=O)(=O)Nc2cc(-c3ccc(Cl)cc3)nn2C)c1	–	–	–	–	?	–
CCSc1nnc2ccc(-c3ccc(OC)c(OC)c3)nn12	–	–	–	7.9µM	–	–
CC(C)c1ccc(/C=N/NC(=O)c2c(Cl)cnn2C)cc1	7.1µM	–	–	?	–	–
CCSc1nnc(NC(=O)c2csc(C)c2)s1	5.01µM	–	–	–	–	–
Cc1cccc(-c2nc(-c3ccncc3)no2)c1	–	–	13µM	?	–	–
CC1(C)CC[C@]2(CO)CC[C@]3(C)C(=CCC4[C@@]5(C)CC[C@H](O)[C@@](C)(CO)C5CC[C@]43C)[C@@H]2C1 (some centres undefined)	–	–	–	–	–	·
Cc1cccc2c3c(ccc12)C1=C(C(=O)C3=O)[C@@H](C)CO1	·	·	·	·	·	–
O=C(CCCc1ccccc1)NC12CC3CC(CC(C3)C1)C2	2.8µM	–	–	–	–	–
Cc1ccc(C2NNC(=O)C2NC(=O)c2ccccc2)cc1 (centres undefined)	11µM	–	–	?	–	–
COc1cccc(NC(=O)Nc2ccc(C)c(Cl)c2)c1	7.1µM	–	–	?	–	–
CC(C)[C@@H](CO)NC(=O)c1ccc2c3n(nc2c1)-c1ccc(Cl)cc1CO3	4µM	–	–	–	–	–
N#CC(C(=O)c1ccco1)c1ccccn1 (centres undefined)	14µM	–	–	–	–	–
COc1ccc(OC)c2sc(NC(=O)CCS(=O)(=O)c3ccccc3)nc12	–	–	5µM	·	–	·
O=C1OC2(c3cc(I)c(O)c(I)c3Oc3c2cc(I)c(O)c3I)c2c(Cl)c(Cl)c(Cl)c(Cl)c21	·	·	·	·	·	–
C[N+]1(CC(=O)c2ccc3ccccc3c2)CCOCC1	–	·	·	·	·	·
SMILES	BRCA1 expr up	IL-2 act	Nrf2 ARE act	Chronic BCR inh	a7 integrin act	N370S GC mod
O=c1nc2c(O)cccn2c2c1c(=O)[nH]c1ccccc12	–	–	5.62µM	–	–	–
Cc1cc(/C=C2\SC(=S)NC2=O)c(C)n1-c1ccccc1	?	–	–	–	–	–
Cc1c(C)c2ccc(OCC(=O)c3ccccc3)cc2oc1=O	6.3µM	–	–	?	–	–
C/C(=N\Nc1ccc(Cl)c(C(=O)O)c1)c1cccs1	13µM	–	–	?	?	–
CN(N=O)c1ccc(/C=C/c2ccccc2)cc1	5.6µM	·	·	·	·	·
CC(=O)n1cc(N(C(=O)CCl)c2ccc(Cl)cc2)c2ccccc21	–	–	–	?	–	16µM
O=C(CN1C(=O)NC2(CCCCC2)C1=O)Nc1ccc2c(c1)OCCCO2	5µM	–	–	–	–	·
Cc1cc(/C=C2\SC(=S)NC2=O)c(C)n1-c1ccc(O)cc1	2.2µM	–	–	?	–	?
O=c1oc2cc(O)ccc2cc1-c1nc2c(s1)CCc1ccccc1-2	–	50	–	?	–	–
O=C(OCC(=O)N1CCOCC1)c1ccccc1Cc1ccccc1	2µM	–	–	–	–	–
O=C(N=c1ccn(-c2nc3ccccc3nc2NS(=O)(=O)c2ccc(Cl)cc2)cc1)c1cccs1	–	244	–	–	–	–
Cc1nc2ccccc2nc(=O)c1NNc1ccccc1	5µM!	–	–	?	–	–
Nc1ccc(-c2nnn(Cc3ccccc3)n2)cc1	–	–	–	·	–	·
COc1ccccc1CNC(=O)c1cnc2sc(N3CCCCCC3)nn2c1=O	·	·	–	·	·	·
O=C(Nc1ccc2nc3ccccc3nc2c1)c1ccc(Br)cc1	?	–	–	?	–	–
CC(C)C/C=C1\CCc2c([nH]c3ccccc23)C1=O	8.91µM	–	–	?	?	?
O=C(COc1ccccc1Cl)Nc1ccc2c(c1)OCCO2	–	–	–	–	–	?
CCN(CC)S(=O)(=O)c1ccc2c(c1)c(=O)c(C(=O)NCc1ccccc1)cn2C	–	·	–	·	·	·
COc1cccc(/C=N/N2CCN(c3ccc(Cl)cc3)CC2)c1OC	–	–	–	–	–	–
COc1ccc(CC(=O)c2ccc(O)cc2O)cc1	?	–	–	–	–	–
Cn1c2c(c3cnc4cc(Cl)ccc4c31)CN(Cc1ccc(Cl)cc1)CC2	–	·	·	·	·	·
O=c1cc(-c2ccc(O)cc2)oc2ccc(O)cc12	2.82µM	–	–	?	–	?
Cc1cc(O)c(-c2cc(C(=O)Nc3cccnc3)[nH]n2)cc1C	5.6µM	–	–	?	–	–
COc1ccc(Nc2nc(C)nc3sc4c(c23)CCC4)cc1O	–	–	6.3µM	–	–	–
N#C/C(=C/c1ccc(-c2ccc(S(N)(=O)=O)cc2)o1)c1nc2ccccc2s1	–	71	–	–	–	–
SMILES	BRCA1 expr up	IL-2 act	Nrf2 ARE act	Chronic BCR inh	a7 integrin act	N370S GC mod
CC(=O)N1CCC2(CC1)CCN(c1ccccn1)CC2	·	·	·	·	·	–
Nc1c2c3c(sc2nc(=O)n1N)CCCC3	–	–	–	–	–	–
Cc1c2c(c(O)c3c(O)cccc13)C(=O)O[C@H]2C1C(N(C)C)C(O)=C(C(N)=O)C(=O)[C@H]1O (some centres undefined)	·	·	·	·	·	–
Cc1ccc(CNC(=O)Cn2ccn(-c3cc(C)cc(C)c3)c(=O)c2=O)cc1	·	·	–	·	·	·
OC[C@H]1O[C@@H](c2nc(-c3ccc(Br)cc3)no2)C[C@@H]1O	7.94µM	–	–	·	·	·
COc1ccc(N=C2NC(=O)/C(=C\C=C\c3ccco3)S2)cc1	–	–	13µM	–	–	–
N#C/C(=C\c1ccc[nH]1)C(=O)Nc1ccccc1Cl	–	–	?	–	–	–
